# A selection: hits, their analogues and other compounds. The true share with any hit is near 7.3%.
# Rab9 prom act: qHTS Assay for Rab9 Promoter Activators | AID 485297, 2010 | Huh7 Rab9 promoter-luciferase reporter, luminescence, 24 h | Potency, µM (series often up to 9.22 µM), without a hit: at the highest dose activation, negative = inhibition, most hits filed as activators | 320,000 compounds, 2.8% hits; further: % of control where 0% means no effect; nearly all actives have a fitted effect of over 60% in size
#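 Huh7 cells stably carrying Rab9 promoter–luciferase reporter, plated 1500 cells/well, compound added after 2 h and incubated 24 h at 37 °C; luciferase luminescence then read after 10 min with detection reagent.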
# FLuc counter: qHTS profiling assay for firefly luciferase inhibitor/activator using purifed enzyme and Km concentrations of substrates (counterscreen for miR-21 project); Luciferin 4-monooxygenase (Photinus pyralis), P08659; purified FLuc, Km substrates, luminescence inhibition; Potency, µM (titrated, usually from 57.5 µM), without a hit: top-dose activity change, negative = inhibition, hits mostly inhibitors; 360,000 compounds, 6.9% hits; AID 588342, 2011;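 further: plate controls were vehicle for no effect and reference inhibitor for full effect; nearly all actives have a fitted effect of over 55% in size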
# Target sequence (P08659 whole entry, looked up): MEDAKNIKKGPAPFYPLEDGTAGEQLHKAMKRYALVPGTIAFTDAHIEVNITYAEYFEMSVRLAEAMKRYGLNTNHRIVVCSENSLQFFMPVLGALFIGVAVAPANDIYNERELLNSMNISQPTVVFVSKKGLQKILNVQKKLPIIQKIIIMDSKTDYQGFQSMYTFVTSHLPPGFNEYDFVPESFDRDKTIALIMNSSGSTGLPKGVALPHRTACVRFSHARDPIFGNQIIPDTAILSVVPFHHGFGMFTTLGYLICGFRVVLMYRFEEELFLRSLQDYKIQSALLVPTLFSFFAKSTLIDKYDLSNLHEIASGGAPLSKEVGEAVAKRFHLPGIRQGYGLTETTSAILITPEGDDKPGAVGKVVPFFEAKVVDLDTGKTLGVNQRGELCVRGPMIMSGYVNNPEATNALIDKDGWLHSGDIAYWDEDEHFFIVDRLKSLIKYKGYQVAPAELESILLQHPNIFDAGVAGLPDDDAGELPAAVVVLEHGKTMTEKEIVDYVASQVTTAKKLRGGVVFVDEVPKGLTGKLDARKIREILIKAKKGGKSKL
#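 Purified P. pyralis luciferase, 10 nM final, with Km-level 10 uM D-luciferin and 10 uM ATP in 50 mM Tris acetate pH 7.5, 10 mM Mg acetate, 0.01% Tween-20, 0.05% BSA; 6-point qHTS titration about 60 µM downward; luminescence read.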
# p53 reactivator: qHTS assay for re-activators of p53 using a Luc reporter; Potency, µM (doses to about 92.2 µM), for the others: at the highest dose activity change, positive = activation, most hits filed as activators; H1299 p53-A138V BP100-luciferase reporter, luminescence, 24 h; AID 504706, 2011; 320,000 compounds, 0.063% hits; further: % of control where 0% means no effect; nearly all actives have a fitted effect of over 45% in size
#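 p53-null H1299 cells stably carrying temperature-sensitive p53-A138V and a BP100-luciferase reporter were pinned with compounds (4-point, 1:5 series) and held 24 hrs at 37 deg C. Luminescence was read 10 min after detection reagent.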
# SMN2 splice enh: qHTS Assay for Enhancers of SMN2 Splice Variant Expression | HEK293 SMN2-luciferase splicing reporter, luminescence, 30-36 h | Potency, µM (top dose mostly 46.1 µM), for inactives: at the highest dose activity change, positive = activation, actives largely listed as activators | 210,000 compounds, 2.8% hits | AID 1458, 2008; further: % of control where 0% means no effect; nearly all actives have a fitted effect of over 55% in size
#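 HEK293 cells carry an SMN2 minigene-luciferase reporter in which exon 7 inclusion puts luciferase in frame. Cells were seeded at 2000 cells/well, attached for 10-12 hours, then exposed to compounds for 30-36 hours at 37C before ONE-Glo luminescence.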
# NPC1 promoter act: qHTS Assay for NPC1 Promoter Activators; 320,000 compounds, 2.4% hits; Huh7 NPC1 promoter luciferase reporter, 24 h; Potency, µM (series often up to 9.22 µM), inactives show at the top dose activation, hits mostly activators; AID 485313, 2010; further: % of control where 0% means no effect; nearly all actives have a fitted effect of over 60% in size
#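 Quantitative HTS used a cell-based reporter: Huh7 cells stably bearing the NPC1 promoter upstream of luciferase were treated with compounds for 24 h, and promoter activation was read as luminescence.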
# ELG1 genotox: qHTS screen for small molecules that induce genotoxicity in human embryonic kidney (HEK293T) cells expressing luciferase-tagged ELG1; HEK293T ELG1-luciferase reporter, luminescence, 16 h; Potency, µM (doses to about 46 µM), for inactives: at the top dose activity change, positive = activation, hits mostly activators; 330,000 compounds, 1.3% hits; further: % of control where 0% means no effect; nearly all actives have a fitted effect of over 60% in size
#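 Cells (2,000/well) expressing the ELG1-luciferase fusion are dosed by pin tool and kept 16 hr at 37 °C, 5% CO2. Signal comes from ONE-Glo luciferase reagent after 30 min at room temperature.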
# * = called active by the depositor; ? = inconclusive; · = not tested or not shown. The call rests on the fitted dose curve; in most records, active means well fitted curve in the direction sought with a large enough effect; inconclusive means small, poorly fitted or top-dose-only effect, or another doubt; inactive means no such curve, though single readings can be large; an effect the other way counts as inactive or inconclusive. Potency means the concentration at half of the fitted maximal effect.
SMILES,Rab9 prom act,FLuc counter,p53 reactivator,SMN2 splice enh,NPC1 promoter act,ELG1 genotox
COc1ccc(NS(=O)(=O)c2ccc3oc(Nc4ccc5c(c4)OCCO5)nc3c2)cc1,13.2%,19µM*,1.5%,6.6%,0.7%,3.4%
COc1ccc(N2C(=O)C(CC(=O)Nc3ccccc3)N(CCC3=CCCCC3)C2=O)cc1 (stereo unspecified),·,1.0%,·,0.2%,·,·
CCOc1ccc(OCC)c(NC(=O)c2nnn(CC(=O)Nc3ccc(C)cc3C)c2N)c1,·,-0.5%,·,-4.3%,·,·
O=C1c2ccccc2NC(c2ccco2)N1/N=C/c1ccco1 (stereo unspecified),?,-5.3%,12.1%,?,22.4%,12.6%
CCN1CCN(Cc2ccc(NC(=O)c3cc(NC(=O)c4nccnc4N)cc(OC)c3)cc2C(F)(F)F)CC1,-2.9%,13.5µM*,6.6%,·,-0.1%,-6.0%
CC(O)CCCCn1c(=O)c2c(ncn2C)n(C)c1=O (stereo unspecified),·,·,·,0.2%,·,·
CCCOc1ccc(OC(=O)c2ccc(Br)o2)cc1,-2.5%,9.53µM*,0.9%,-6.6%,-3.8%,2.8%
CC(=O)Oc1ccc(-c2csc(Nc3ccc(Cl)cn3)n2)cc1,?,-18.7%,·,·,?,?
Cc1cccc(NC(=O)c2c(O)c3ccccc3[nH]c2=O)c1,0.708µM*,?,21.8%,·,1.58µM*,?
COc1ccccc1NC(CC(=O)c1ccccc1)C(=O)OCC(=O)c1ccc(C)cc1 (stereo unspecified),25.6%,3.38µM*,?,8.91µM*,9.7%,2.31µM*
Cc1cc(=O)[nH]c(SCC(=O)Nc2nnc(SCc3ccccc3)s2)n1,-0.7%,13.5µM*,0.8%,-25.7%,-6.1%,-6.6%
COc1ccc(C(=O)Nc2cccc(/C(C)=N\NC(=O)c3ccoc3C)c2)cc1OC,16.0%,16.9µM*,·,·,12.1%,-10.9%
C=CCn1c(SCC(=O)NC2CCS(=O)(=O)C2)nnc1-c1ccc(Cl)cc1 (stereo unspecified),-2.7%,-2.0%,2.2%,·,1.3%,-5.1%
O=c1oc(-c2ccccc2)nc2sc3c(c12)CCC3,10.2%,2.39µM*,?,?,-0.6%,0.3%
CC(=O)c1cccc(NC(=S)NC(=O)c2ccccc2Cl)c1,11.1%,?,?,17.3%,16.0%,4.1%
O=C(CC1C(=O)NCCN1Cc1ccc(F)c(F)c1)NCCCn1ccnc1 (stereo unspecified),-8.2%,-2.9%,5.4%,·,-0.6%,0.7%
Cc1nc2c(C(=O)NCCC(C)C)cnn2c(C)c1Cc1c(F)cccc1Cl,·,-0.2%,·,·,·,·
COc1ccc(C(=O)Nc2cccc(-c3nnc(-c4ccco4)o3)c2)cc1,8.2%,19µM*,3.8%,-12.3%,18.9%,-8.7%
Cc1ccc(C(=O)/C=C\C(=O)c2ccc(C)cc2)cc1,-0.5%,?,-31.1%,24.5%,-8.2%,?
Cc1cc(C)c(NC(=O)Cn2nc(-c3ccccc3)nc2-c2ccccc2)c(C)c1,-1.8%,1.8%,-3.4%,8.0%,0.9%,?
Cn1cccc1/C=C1\CCc2ccccc2C1=O,0.126µM*,1.51µM*,?,1µM*,0.355µM*,?
COc1c(Cl)cc(C(=O)Nc2ccccc2C(=O)O)cc1Cl,18.1%,16.9µM*,15.4%,-3.4%,3.4%,1.9%
Cc1ccc(C)c(S(=O)(=O)Nc2ccc(C(=O)N3CCC3)cc2)c1,-0.3%,1.7%,-5.1%,·,-1.4%,2.1%
Cc1ccc2nc(-c3ccc(O)cc3)oc2c1,?,0.953µM*,·,·,2.51µM*,?
O=C(CCCOc1ccc(Cl)cc1)Nc1cccc(C(=O)O)c1,2.8%,16.9µM*,2.2%,·,-0.6%,5.3%
SMILES,Rab9 prom act,FLuc counter,p53 reactivator,SMN2 splice enh,NPC1 promoter act,ELG1 genotox
O=C(Nc1ccc(Br)cc1Cl)c1ccc2c(=O)n3c(nc2c1)CCC3,3.55µM*,21.3µM*,6.0%,·,3.55µM*,6.51µM*
O=C1CSC(=S)N1/N=C/c1ccc2c(c1)OCCO2,-4.0%,16.9µM*,10.7%,·,-4.2%,0.0%
CC(C)(C)c1ccc(/C=C(\C#N)C(=O)Nc2ccccn2)cc1,-2.0%,8.49µM*,-0.7%,·,2.0%,-4.6%
c1ccc(N2CCN(c3nc4cc5c(cc4s3)OCCO5)CC2)cc1,?,?,?,10µM*,?,5.4%
CCC/C=C(\CCC)C(NC(=O)C(C)(C)C)c1ccc(C(=O)OC)cc1 (stereo unspecified),·,·,·,-21.5%,·,·
Cc1cc(C(=O)OCC(=O)NCc2ccco2)c(C)n1-c1ccc(F)cc1,-17.8%,-19.4%,?,-13.1%,-18.8%,-4.3%
COc1ccc(-c2cc3ccc(OCC(C)=O)cc3oc2=O)cc1,1µM*,1.9µM*,?,·,1.26µM*,?
CCOc1ccccc1N=NC1C(=O)N(C(N)=S)N=C1C (stereo unspecified),-0.6%,-1.2%,-2.0%,·,15.7%,-16.0%
CC(=O)Nc1ccc(NC(=O)COc2ccc(Br)cc2C)cc1,-0.5%,-0.7%,0.5%,-12.0%,2.0%,10.9%
Cc1ccc2nc(-c3ccc(O)c(O)c3)cn2c1,7.6%,3.38µM*,-5.2%,·,?,?
COc1cc(C(=O)N/N=C/c2cn(Cc3ccccc3)c3ccccc23)ccc1O,-0.4%,16.9µM*,-13.0%,·,2.0%,1.2%
O=C(c1csnn1)N1CCC2(CCCN(c3cccc(-c4ccccc4)c3)C2)CC1,·,·,·,2.8%,·,·
O=C(NCCC1=CCCCC1)c1cnc2n(c1=O)CCS2,?,?,?,11.2µM*,?,?
Cn1c(SCC(=O)Nc2ccc(Cl)cc2F)nnc1-c1ccco1,0.0%,-1.6%,0.2%,·,-4.8%,-1.3%
CC(=O)N(C)c1ccc(N=NC2C(=O)N(C(N)=S)N=C2C)cc1 (stereo unspecified),-52.4%,3.01µM*,·,·,0.501µM*,?
CN(C)c1nc(N)nc(-c2nc3ccccc3s2)n1,?,?,?,8.91µM*,7.8%,3.26µM*
CC1=C/C(=C(\c2cc(C)c(O)c(Br)c2)c2ccccc2S(=O)(=O)O)C=C(Br)C1=O,-12.6%,9.53µM*,-43.9%,·,-8.7%,-25.5%
Cc1cccc(C)c1OCC(=O)Nc1ccc(NC(=O)c2ccco2)cc1,-4.2%,-5.2%,-1.4%,·,-5.1%,-5.7%
Cc1ccc(-c2nc3sc4c(c3c(=O)n2N)CC(C)(C)OC4)cc1,4.0%,-1.1%,-2.7%,-51.2%,0.1%,-0.4%
CCOC(=O)c1cc2c(s1)-c1ccccc1CC2,16.6%,10.7µM*,17.3%,19.7%,17.9%,14.7%
Cc1ccsc1/C=N\NC(=O)c1n[nH]c2c1CCC2,0.631µM*,2.13µM*,17.8%,1.58µM*,1µM*,?

# Source: PubChem BioAssay (National Center for Advancing Translational Sciences (NCATS))
